Experimental data: the supplement of paper PMC10849652
Of roughly 7,900 targets only a part is listed; those with a hit were picked by preference. About 0.6% of all pairs of compound and target were hits. A number with no mark means an inactive call.

Assays:
Assay in all cases: log2 fold change, soluble protein after heating vs DMSO (PISA); higher = thermal stabilisation; K562 cells, 10 uM, 30 min; active = over 0.2 and 3.5 SD of the protein, either way, in both replicates (recomputed)
IRAK-1-4 Inhibitor I = compound: C1COCCN1CCN2C3=CC=CC=C3N=C2NC(=O)C4=CC(=CC=C4)[N+](=O)[O-] [IRAK-1-4 Inhibitor I]
Procedure, shortened: (§1)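 K562 cells at 2×10^6 cells/mL were given 10 μM compound for 30 min. Aliquots then went through 3 min of heating across 48°C-58°C, were pooled, and were extracted in PBS with 0.5% NP-40 at 4°C, and the supernatant after 21,000xg for 90 min was quantified by TMTpro 16plex LC-MS/MS with channel sums equalised. Thermal stability relative to control samples, from duplicates, is given as log2 fold change.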

ibrutinib = compound: C=CC(=O)N1CCC[C@@H](n2nc(-c3ccc(Oc4ccccc4)cc3)c3c(N)ncnc32)C1 [ibrutinib]
Procedure, shortened: as §1

[1] = compound: CC(=O)c1cnc2ccc(-c3cc(Cl)c(O)c(Cl)c3)nc2c1N[C@H]1CC[C@H](CN(C)C)CC1
Procedure, shortened: as §1

ralimetinib = compound: CC(C)(C)Cn1c(N)nc2ccc(-c3[nH]c(C(C)(C)C)nc3-c3ccc(F)cc3)nc21 [ralimetinib]
Procedure, shortened: as §1

[2] = compound: CC(C)(O)CC(=O)NCCn1ccc2ncnc(Nc3ccc(Oc4cccc(C(F)(F)F)c4)c(Cl)c3)c21
Procedure, shortened: as §1

[3] = compound: CC(C)C1=C2N=C(C=C(N2N=C1)NCC3=CC=CC=C3)NCCCCCCN
Procedure, shortened: as §1

[4] = compound: CC(C)C[C@@H](C=O)NC(=O)[C@H](CC(C)C)NC(=O)[C@H](CC(C)C)NC(=O)OCc1ccccc1
Procedure, shortened: as §1

pinometostat = compound: CC(C)N(C[C@H]1O[C@@H](n2cnc3c(N)ncnc32)[C@H](O)[C@@H]1O)[C@H]1C[C@@H](CCc2nc3cc(C(C)(C)C)ccc3[nH]2)C1 [pinometostat]
Procedure, shortened: as §1

[5] = compound: CC1=C(C(CC(=O)N1)C2=CC=C(C=C2)C(F)(F)F)C(=O)NC3=C(C=C4C(=C3)C=NN4)F
Procedure, shortened: as §1

[6] = compound: CC1=C(C2=C(C=C1)C(=O)C3=CC=CC=C3N2CCCN)C
Procedure, shortened: as §1

[7] = compound: CC1=C(C=C(C=C1)NC(=O)C2=CC(=CC=C2)C(C)(C)C#N)NC3=CC4=C(C=C3)N=CN(C4=O)C
Procedure, shortened: as §1

[8] = compound: CC1=C(C=C(C=C1)NC(=O)C2=CC(=CC=C2)N(C)C)NC(=O)C3=CC=C(C=C3)O
Procedure, shortened: as §1

[9] = compound: CC1=CC=C(C=C1)SC2=C3C=C(SC3=CN=C2)C(=O)N
Procedure, shortened: as §1

[10] = compound: CC1=NC(=CC=C1)C2=C(N=C(N2)C(C)(C)C)C3=CC4=NC=CN=C4C=C3
Procedure, shortened: as §1

Nexturastat A = compound: CCCCN(Cc1ccc(C(=O)NO)cc1)C(=O)Nc1ccccc1 [Nexturastat A]
Procedure, shortened: as §1

vemurafenib = compound: CCCS(=O)(=O)Nc1ccc(F)c(C(=O)c2c[nH]c3ncc(-c4ccc(Cl)cc4)cc23)c1F [vemurafenib]
Procedure, shortened: as §1

[11] = compound: CCCS(=O)(=O)Nc1ccc(F)c(C(=O)c2c[nH]c3ncc(Cl)cc23)c1F
Procedure, shortened: as §1

[12] = compound: CCCc1cc(C)[nH]c(=O)c1CNC(=O)c1cc(-c2ccnc(N3CCN(C)CC3)c2)cc2c1cnn2C(C)C
Procedure, shortened: as §1

givinostat = compound: CCN(CC)Cc1ccc2cc(COC(=O)Nc3ccc(C(=O)NO)cc3)ccc2c1 [givinostat]
Procedure, shortened: as §1

barasertib = compound: CCN(CCCOc1ccc2c(Nc3cc(CC(=O)Nc4cccc(F)c4)[nH]n3)ncnc2c1)CCOP(=O)(O)O [barasertib]
Procedure, shortened: as §1

Chain of UniProt Q9BZF1 (Q9BZF1 whole entry, looked up): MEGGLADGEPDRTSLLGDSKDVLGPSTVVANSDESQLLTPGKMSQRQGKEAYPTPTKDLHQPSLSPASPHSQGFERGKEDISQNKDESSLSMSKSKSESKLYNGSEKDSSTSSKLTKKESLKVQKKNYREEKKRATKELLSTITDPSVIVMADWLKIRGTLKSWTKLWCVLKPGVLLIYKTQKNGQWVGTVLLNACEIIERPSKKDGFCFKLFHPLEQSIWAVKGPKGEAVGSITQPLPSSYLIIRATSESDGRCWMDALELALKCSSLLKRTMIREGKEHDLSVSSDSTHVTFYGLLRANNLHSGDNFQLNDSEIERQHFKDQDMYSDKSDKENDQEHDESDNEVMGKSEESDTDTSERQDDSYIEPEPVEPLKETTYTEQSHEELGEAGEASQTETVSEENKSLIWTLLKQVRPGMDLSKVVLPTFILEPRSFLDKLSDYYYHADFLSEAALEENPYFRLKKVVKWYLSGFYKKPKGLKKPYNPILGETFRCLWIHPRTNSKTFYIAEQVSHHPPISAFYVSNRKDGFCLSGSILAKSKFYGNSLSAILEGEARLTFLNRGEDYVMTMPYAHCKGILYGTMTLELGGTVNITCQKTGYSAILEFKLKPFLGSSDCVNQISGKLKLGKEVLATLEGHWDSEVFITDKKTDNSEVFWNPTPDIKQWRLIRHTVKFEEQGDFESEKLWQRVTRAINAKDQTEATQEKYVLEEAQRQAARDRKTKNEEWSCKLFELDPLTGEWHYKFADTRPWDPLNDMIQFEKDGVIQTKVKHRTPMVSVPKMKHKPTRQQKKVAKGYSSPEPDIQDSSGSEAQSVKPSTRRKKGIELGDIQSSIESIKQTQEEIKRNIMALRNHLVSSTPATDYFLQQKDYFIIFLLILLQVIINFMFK
Chain of UniProt O95747 (O95747 whole entry, looked up): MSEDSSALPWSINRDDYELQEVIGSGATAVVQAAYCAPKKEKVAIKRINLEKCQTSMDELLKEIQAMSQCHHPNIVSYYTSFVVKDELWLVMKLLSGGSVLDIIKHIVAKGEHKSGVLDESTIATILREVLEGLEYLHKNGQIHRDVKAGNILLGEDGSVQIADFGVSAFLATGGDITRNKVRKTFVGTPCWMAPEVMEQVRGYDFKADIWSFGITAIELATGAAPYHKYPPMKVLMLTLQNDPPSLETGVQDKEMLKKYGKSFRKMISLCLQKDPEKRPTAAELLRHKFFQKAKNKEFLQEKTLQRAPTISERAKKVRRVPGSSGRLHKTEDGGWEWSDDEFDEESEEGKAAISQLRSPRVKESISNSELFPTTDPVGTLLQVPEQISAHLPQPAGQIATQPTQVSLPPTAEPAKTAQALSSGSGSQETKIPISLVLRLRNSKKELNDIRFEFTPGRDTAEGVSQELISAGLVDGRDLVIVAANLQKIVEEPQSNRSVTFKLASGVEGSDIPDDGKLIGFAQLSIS
Chain of UniProt Q9UI09 (Q9UI09 whole entry, looked up): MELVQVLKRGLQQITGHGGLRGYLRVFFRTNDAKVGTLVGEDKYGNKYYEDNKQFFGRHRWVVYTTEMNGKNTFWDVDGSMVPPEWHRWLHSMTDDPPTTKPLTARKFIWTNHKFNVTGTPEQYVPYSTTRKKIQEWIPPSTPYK
Chain of UniProt Q9BV86 (Q9BV86 whole entry, looked up): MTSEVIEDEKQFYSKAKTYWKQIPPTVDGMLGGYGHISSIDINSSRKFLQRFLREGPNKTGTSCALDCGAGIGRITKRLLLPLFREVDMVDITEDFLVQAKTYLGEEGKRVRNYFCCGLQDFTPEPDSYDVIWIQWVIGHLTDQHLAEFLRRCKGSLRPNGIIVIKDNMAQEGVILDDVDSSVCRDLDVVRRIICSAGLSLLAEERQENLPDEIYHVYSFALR
Chain of UniProt Q9BRA0 (Q9BRA0 whole entry, looked up): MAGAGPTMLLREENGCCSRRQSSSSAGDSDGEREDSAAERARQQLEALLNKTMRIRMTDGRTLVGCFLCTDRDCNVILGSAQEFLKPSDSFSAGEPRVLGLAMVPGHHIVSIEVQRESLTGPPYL
Chain of UniProt P15531 (P15531 whole entry, looked up): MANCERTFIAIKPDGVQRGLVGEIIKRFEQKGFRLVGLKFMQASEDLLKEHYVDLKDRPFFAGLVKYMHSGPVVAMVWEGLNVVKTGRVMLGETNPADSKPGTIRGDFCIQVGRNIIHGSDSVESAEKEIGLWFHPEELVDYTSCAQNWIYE

Target	log2 fold change (IRAK-1-4 Inhibitor I)	log2 fold change (ibrutinib)	log2 fold change [1]	log2 fold change (ralimetinib)	log2 fold change [2]	log2 fold change [3]	log2 fold change [4]	log2 fold change (pinometostat)	log2 fold change [5]	log2 fold change [6]	log2 fold change [7]	log2 fold change [8]	log2 fold change [9]	log2 fold change [10]	log2 fold change (Nexturastat A)	log2 fold change (vemurafenib)	log2 fold change [11]	log2 fold change [12]	log2 fold change (givinostat)	log2 fold change (barasertib)
MRPS5 (UniProt P82675)	-0.071	0.057	-0.019	0	-0.088	-0.083	0.078	0.056	-0.112	-0.207	0.08	-0.086	-0.005	0.004	0.159	-0.048	0.062	0.016	0.013	0.023
MRPS16 (UniProt Q9Y3D3)	-0.082	0.02	-0.047	-0.008	-0.034	-0.19	0.015	0.021	0	-0.126	0.055	-0.052	0.006	0.132	0.124	-0.014	0.062	0.032	0.031	-0.084
NAA38 isoform 2 (UniProt Q9BRA0)	0.047	-0.021	-0.034	0.02	-0.095	-0.397 (active)	-0.001	0.035	0.051	-0.01	0.018	0.041	0.018	-0.044	0.052	0.094	0.042	-0.129	0.066	-0.025
NME1 isoform 2 (UniProt P15531)	0.021	0.107	-0.007	-0.035	0.03	0.041	0.032	-0.017	-0.192	0.038	-0.054	0.047	0.029	-0.006	-0.067	-0.003	-0.045	-0.092	-0.07	-0.108
OSBPL8 (UniProt Q9BZF1)	-0.148	-0.042	-0.204	0.199	-0.019	-0.378	0.046	0.201	-0.076	0.045	0.209	0.011	0.009	-0.027	0.109	0.074	0.035	0.309	-0.03	0.094
NTMT1 (UniProt Q9BV86)	0	0.011	-0.046	-0.02	-0.053	0.095	-0.052	-0.029	-0.082	0.157	0.05	0.037	-0.003	-0.034	-0.042	0.062	0.012	-0.073	-0.066	0.019
NDUFA12 (UniProt Q9UI09)	0.05	-0.078	-0.04	-0.043	-0.128	-0.31 (active)	0.021	-0.06	-0.012	0.122	0.022	-0.1	0.014	-0.028	-0.027	0.039	0.03	-0.044	0.114	0.056
MRPS27 isoform 2 (UniProt Q92552)	-0.116	0.019	-0.002	0.069	-0.104	-0.161	-0.011	-0.022	-0.021	-0.06	0.037	-0.022	0.006	0.039	0.151	0.064	0.035	0.051	0.055	-0.016
OXSR1 (UniProt O95747)	0.014	-0.022	-0.341 (active)	0.045	-0.115	-0.111	-0.05	0.026	0.02	0.106	0.019	-0.11	0.014	0.004	-0.021	0.037	0.038	0.007	0.055	0.035
